Drawing on the OligoGym collection, this text covers sensor-assay potency score (higher = more potent) for 36 sequences.

Some targets named below: TMEM156; TMEM147; TMEM130; TMEM140; TMEM18; TMEM158.
Common to all, as to assay: pooled miR-30 sensor sort-seq; sequence = guide strand
What all share (settings): shRNA
Note: reference of the scale not given here.

In the assay with TMEM156, TACACTGAAGTTAAAGTGCTGA came in with a sensor-assay potency score (higher = more potent) of 0.144.

For TTGTAGGTGATGAAGTAGGGGA, the sensor-assay potency score (higher = more potent) in the assay with TMEM147 was -0.423.

In the assay with TMEM130, TTGTCCTTGGCCACCAGGCTGG gave a sensor-assay potency score (higher = more potent) of -1.04.

In turn, ATAGTTATAATAGACCACGGAG displayed a sensor-assay potency score (higher = more potent) in the assay with TMEM130 of -0.516.

For TTGGAGTCTATGCTCATCTGGA, the sensor-assay potency score (higher = more potent) with TMEM147 is -0.274.

Consider TTCCTGAGAAATAAAATCCATG, for which the sensor-assay potency score (higher = more potent) in the assay with TMEM156 is -1.19.

Sequence TAGAAGCCGATTCTCAGGTTGG had a sensor-assay potency score (higher = more potent) with TMEM140 of -0.232.

With TAGAGCTGCCCAACTGCCCAGC, in the assay with TMEM147, the sensor-assay potency score (higher = more potent) is -1.02.

As for TAGATTGCAAACACACTTCCAG, the sensor-assay potency score (higher = more potent) with TMEM156 was 0.703.

TTTGCTTTCACTTCCATTGATC came in with a sensor-assay potency score (higher = more potent) with TMEM156 of -0.423.

TCTGGATGTACTTCCAGTCAAA had a sensor-assay potency score (higher = more potent) with TMEM147 of -1.49.

TATGTGTACAACCTTTAGTTAT showed a sensor-assay potency score (higher = more potent) with TMEM130 of -1.54.

As for ATGAACAGCAGCTGGTCGCGCC, the sensor-assay potency score (higher = more potent) with TMEM140 was -1.18.

For the sequence TTCAAGGTCACGGTCATCTTTT, the sensor-assay potency score (higher = more potent) in the assay with TMEM130 is -0.705.

Regarding TGCTCATGAACAGCAGCTGGTC, the sensor-assay potency score (higher = more potent) with TMEM140 was -1.48.

For the sequence TAGACCTATCAGGTCTGCCACA, the sensor-assay potency score (higher = more potent) with TMEM147 is -1.51.

Regarding TTTATTTAGCAACAATGGCAGT, the sensor-assay potency score (higher = more potent) with TMEM130 is -0.968.

The sequence TTATAGAAGCCGATTCTCAGGT had a sensor-assay potency score (higher = more potent) with TMEM140 of 0.174.

With TTGCCAGTAAGCACCAGCGGGG, the sensor-assay potency score (higher = more potent) with TMEM130 was -1.3.

With TATTGTCTCAGCCACAGCCCAG, in the assay with TMEM130, the sensor-assay potency score (higher = more potent) was -1.4.

For the sequence TCATAGCGTGTTATCATCCAGA, the sensor-assay potency score (higher = more potent) with TMEM147 is -0.557.

ATCACGAGGACTATGATGCTCA came in with a sensor-assay potency score (higher = more potent) with TMEM140 of -0.61.

The sequence TAGAGAAACAAGGCGGTCTTGA gave a sensor-assay potency score (higher = more potent) with TMEM130 of 0.529.

In the assay with TMEM156, TTTTATATCCATCTCCAGGTGC came in with a sensor-assay potency score (higher = more potent) of -0.346.

Consider TTCTGCTTCACAGCCCTCGTGG, for which the sensor-assay potency score (higher = more potent) with TMEM130 was -0.803.

Turning to TTATCATCCAGACCTGAGCAGA, the sensor-assay potency score (higher = more potent) with TMEM147 was -0.978.

The sequence TTAAGAGAACAGATGTAGGTTT registered a sensor-assay potency score (higher = more potent) with TMEM156 of 0.112.

TATGATGCTCATGAACAGCAGC yielded a sensor-assay potency score (higher = more potent) with TMEM140 of -0.769.

In turn, AAGAGCGTAAAACATCAGGCAG registered a sensor-assay potency score (higher = more potent) with TMEM140 of -0.966.

For TGTGGTACAGATCATAGCGTGT, in the assay with TMEM147, the sensor-assay potency score (higher = more potent) was -0.505.

The sequence TTTCAAACCATGAGTCAGCTGG registered a sensor-assay potency score (higher = more potent) in the assay with TMEM18 of 0.141.

TAGGTCGCACTGGAAGCCCCGC displayed a sensor-assay potency score (higher = more potent) with TMEM158 of -0.714.

For the sequence ATGACCAGGGTCATGAAGCAGG, the sensor-assay potency score (higher = more potent) in the assay with TMEM158 was -1.09.

In the assay with TMEM18, ATAATCTCCAGTTCATCGCAGC returned a sensor-assay potency score (higher = more potent) of -0.328.

Sequence TAGTCTGTAGCTTCGGGAGGAC came in with a sensor-assay potency score (higher = more potent) with TMEM18 of -0.482.

Sequence TATATTTATAATTAGTACTAGT gave a sensor-assay potency score (higher = more potent) with TMEM18 of -0.393.
